The target of assay [1] is Androgen receptor (Homo sapiens) (UniProt P10275). As to the kind of experiment: qHTS assay for small molecule agonists of androgen receptor signaling (AID 588515; active means well fitted curve in the direction sought with a large enough effect in the signal ratio, with a control signal flat; the % refers to the signal ratio). The settings on record: AR-UAS-bla HEK293, beta-lactamase ratio, agonist 16 h; stronger effect = higher value. Put shortly:
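EC50 and efficacy came from Hill fits of titrations (up to 92 uM) normalized to 30 nM R1881 as 100% and DMSO as 0%. Compound exposure was 16 h at 37 C on AR-UAS-bla HEK293 cells, with a 405/460/530 nm CCF4 fluorescence read.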
For orientation: Quantitative high-throughput screening tests each substance at several concentrations.

Assay [2] has the same target. As to the kind of experiment: qHTS assay for small molecule antagonists of androgen receptor signaling (AID 588516; active means well fitted curve in the direction sought with a large enough effect in the signal ratio, with a control signal flat, not every such curve was filed as active; the % refers to the signal ratio). To be noted: AR-UAS-bla HEK293, beta-lactamase ratio, antagonist mode, 16 h; series mostly up to 76.8 µM. Put shortly: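 Antagonist-mode qHTS: inhibition of R1881 (10 nM)-driven beta-lactamase expression in GripTite HEK 293 cells is measured after 16 h; values are Hill-derived IC50s normalized between R1881 and DMSO wells.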

Assay [3] has as its target Glucocorticoid receptor (Homo sapiens) (UniProt P04150). As to the kind of experiment: qHTS assay for small molecule antagonists of glucocorticoid receptor signaling (AID 588533; active means well fitted inhibition curve with a large enough effect in the signal ratio, with a control signal flat, not every such curve was filed as active; the % refers to the signal ratio;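 further: cells stimulated with 2 nM dexamethasone as agonist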). To be noted: HeLa MMTV-bla, GRE beta-lactamase ratio, antagonist mode, 18 h; series mostly up to 76.8 µM. Summed up:
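Antagonist-mode qHTS: compound titrations added to GRE-bla HeLa cells, then dexamethasone 2 nM final; 18 h, 37 C. CCF4 FRET fluorescence normalized to dexamethasone and DMSO; IC50 from Hill fit.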

Assay [4] can be described thus: qHTS assay to identify small molecules that stimulate interleukin-8 (IL-8) secretion (AID 651758; active means well fitted activation curve with a large enough effect in the signal ratio; the % refers to the signal ratio). To be noted: HTRF ratio (665/615); series mostly up to 92.2 µM. Put shortly: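 THP-1 cells (2000/well) exposed to compound 16 h at 37 C; secreted IL-8 then detected by HTRF with cryptate- and XL665-labelled anti-IL-8 antibody pair after 1-3 h at room temperature.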
The target of assay [5] is Cytochrome P450 3A4 (Homo sapiens) (UniProt P08684). As to the kind of experiment: qHTS Assay for Activators of Cytochrome P450 3A4 (AID 885). Further: nearly all actives have a fitted effect of over 65% in size. To be noted: recombinant CYP3A4, Luciferin-PPXE luminescence, 60 min; series mostly up to 57.1 µM. Summed up:
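Steps: enzyme/substrate mix dispensed; compound added, 10 min RT; NADPH regeneration solution added, 60 min RT; luciferin detection buffer stops reaction; 20 min later luminescence measured.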

A short description of assay [6]: Confirmation and Secondary Assay for Modulators of Hemoglobin Beta Chain Splicing at IVS2 654 locus (AID 910).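 Further: HeLa cells stably carrying EGFP split by mutant beta-globin IVS2-654 intron.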 The settings on record: HeLa EGFP-654 splicing reporter, GFP fluorescence, 48 h; series mostly up to 38.3 µM. Put shortly: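 HeLa cells stably expressing EGFP interrupted by β-globin IVS2-654 intron, seeded overnight in Opti-MEM/2% FCS, then treated 2 days at 37 °C. Restored splicing read as total peak GFP intensity per well by laser scanning cytometry (488 nm excitation, 500–520 nm emission); 500 nM antisense PNA as control.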

The nature of assay [7]: Confirmation and Secondary Assay for Modulators of Hemoglobin Beta Chain Splicing at IVS2 705 locus (AID 930).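 Further: HeLa cells stably expressing the EGFP-705 splicing reporter; GFP fluorescence per well restored by corrected splicing of the IVS2-705 intron in EGFP.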 To be noted: HeLa EGFP-705 splicing reporter, GFP fluorescence, 48 h; series mostly up to 38.3 µM. Put shortly:
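Stable HeLa line with EGFP disrupted by mutant beta-globin intron 2 (705). Overnight attachment, then 2 days of compound at 37C, 5% CO2. Signal: peak GFP intensity summed over objects 5-250 µm.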

Values joined by “and” are separate entries in the source; they are usually repeats but may differ in a detail not shown here. Equal entries are not always repeated. Unmarked numbers belong to inactive results. Results filed as inconclusive are left out. Entries that show only a call come without a potency. Active and inactive are the calls of the source. Unless noted, the call rests on the fitted dose curve; in most records, active means well fitted curve in the direction sought with a large enough effect; inconclusive means small, poorly fitted or top-dose-only effect, or another doubt; inactive means no such curve, though single readings can be large; an effect the other way counts as inactive or inconclusive.

Glucocorticoid receptor (Homo sapiens), sequence (P04150 whole entry, looked up): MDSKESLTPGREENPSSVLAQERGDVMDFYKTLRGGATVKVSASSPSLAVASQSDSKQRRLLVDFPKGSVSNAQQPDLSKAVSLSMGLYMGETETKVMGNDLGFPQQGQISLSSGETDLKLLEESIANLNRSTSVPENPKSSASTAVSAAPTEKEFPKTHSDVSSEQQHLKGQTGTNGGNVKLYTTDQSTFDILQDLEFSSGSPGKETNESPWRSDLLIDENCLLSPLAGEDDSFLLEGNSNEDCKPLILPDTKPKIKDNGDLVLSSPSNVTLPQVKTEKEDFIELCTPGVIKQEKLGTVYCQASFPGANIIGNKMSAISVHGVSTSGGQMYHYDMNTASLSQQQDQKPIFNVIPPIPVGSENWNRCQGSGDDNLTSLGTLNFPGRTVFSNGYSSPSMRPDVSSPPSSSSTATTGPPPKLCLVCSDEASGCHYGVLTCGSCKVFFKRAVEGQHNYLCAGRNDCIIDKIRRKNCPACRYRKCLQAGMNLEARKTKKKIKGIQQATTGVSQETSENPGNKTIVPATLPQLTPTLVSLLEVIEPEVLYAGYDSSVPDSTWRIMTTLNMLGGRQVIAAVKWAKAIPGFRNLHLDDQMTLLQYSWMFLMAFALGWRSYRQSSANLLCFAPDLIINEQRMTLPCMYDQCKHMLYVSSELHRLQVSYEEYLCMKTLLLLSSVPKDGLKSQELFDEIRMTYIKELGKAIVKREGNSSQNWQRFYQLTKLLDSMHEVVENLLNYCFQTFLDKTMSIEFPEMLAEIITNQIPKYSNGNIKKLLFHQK
Androgen receptor (Homo sapiens), sequence (P10275 whole entry, looked up): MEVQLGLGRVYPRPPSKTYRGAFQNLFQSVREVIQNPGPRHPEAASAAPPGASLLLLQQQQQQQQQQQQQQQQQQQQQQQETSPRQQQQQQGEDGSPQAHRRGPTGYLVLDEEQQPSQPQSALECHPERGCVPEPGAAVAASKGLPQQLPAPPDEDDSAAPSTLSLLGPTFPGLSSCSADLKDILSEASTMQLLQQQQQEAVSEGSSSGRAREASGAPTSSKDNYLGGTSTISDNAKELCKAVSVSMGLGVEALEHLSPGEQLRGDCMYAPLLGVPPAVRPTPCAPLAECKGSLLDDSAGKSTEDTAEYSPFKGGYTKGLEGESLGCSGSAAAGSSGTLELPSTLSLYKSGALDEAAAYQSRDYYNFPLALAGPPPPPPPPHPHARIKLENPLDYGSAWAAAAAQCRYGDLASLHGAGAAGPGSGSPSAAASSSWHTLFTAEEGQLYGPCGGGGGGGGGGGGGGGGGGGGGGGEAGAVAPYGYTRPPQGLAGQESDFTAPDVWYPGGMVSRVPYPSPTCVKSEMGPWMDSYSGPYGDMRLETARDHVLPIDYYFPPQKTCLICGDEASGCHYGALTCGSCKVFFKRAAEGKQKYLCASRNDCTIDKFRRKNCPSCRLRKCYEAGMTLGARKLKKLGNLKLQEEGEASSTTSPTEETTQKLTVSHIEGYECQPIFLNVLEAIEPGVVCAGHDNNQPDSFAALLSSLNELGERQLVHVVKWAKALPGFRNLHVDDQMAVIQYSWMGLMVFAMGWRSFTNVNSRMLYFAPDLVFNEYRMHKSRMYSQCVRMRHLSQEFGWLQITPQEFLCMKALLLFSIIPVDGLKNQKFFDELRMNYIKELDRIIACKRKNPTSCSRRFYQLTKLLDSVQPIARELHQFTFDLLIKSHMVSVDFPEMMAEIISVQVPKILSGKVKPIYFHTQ
Cytochrome P450 3A4 (Homo sapiens), sequence (P08684 whole entry, looked up): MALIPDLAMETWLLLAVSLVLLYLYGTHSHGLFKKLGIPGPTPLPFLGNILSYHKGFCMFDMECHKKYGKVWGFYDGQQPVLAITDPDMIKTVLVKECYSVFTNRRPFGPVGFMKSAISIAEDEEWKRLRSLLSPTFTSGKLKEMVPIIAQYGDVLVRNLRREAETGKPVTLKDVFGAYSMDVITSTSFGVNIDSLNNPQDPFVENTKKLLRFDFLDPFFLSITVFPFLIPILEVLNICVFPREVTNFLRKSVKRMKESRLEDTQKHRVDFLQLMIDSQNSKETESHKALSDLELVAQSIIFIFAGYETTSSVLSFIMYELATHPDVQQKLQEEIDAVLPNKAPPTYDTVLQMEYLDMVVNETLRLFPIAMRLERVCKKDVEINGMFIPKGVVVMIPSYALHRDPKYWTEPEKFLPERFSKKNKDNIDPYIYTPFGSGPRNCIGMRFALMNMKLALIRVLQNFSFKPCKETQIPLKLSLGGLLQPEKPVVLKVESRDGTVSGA

Turning to `[N-]=[N+]=[N-]`, the activation in assay [1] was -1.14%. Further, the result in assay [2] was inactive.

`CCCCC(CC)COC(=O)c1ccc(C(=O)OCC(CC)CCCC)c(C(=O)OCC(CC)CCCC)c1` (stereo not drawn): the activation in assay [1] was -4.73%. The result in assay [3] was inactive. In the case of `O=[N+]([O-])c1ccccc1O`, the result in assay [3] was inactive. In addition, the Potency result in assay [4] is “inactive”. With `BrC(Br)Br`, the result in assay [3] was inactive.

In the case of `Cc1ccc(N)cc1N`, the result in assay [3] was inactive. Turning to `BrCC(Br)C1CCC(Br)C(Br)C1` (stereo not drawn), the activation in assay [1] is 1.31%. In addition, in assay [2], the outcome was inactive. In the case of `CNC(=O)O/N=C/C(C)(C)S(C)=O` (stereo not drawn), the result in assay [3] was inactive. Further, the Potency entry in assay [4] is “inactive”.

With `CCCN(CCC)c1c([N+](=O)[O-])cc(C(F)(F)F)cc1[N+](=O)[O-]`, in assay [5], the Potency entry was “inactive”. In addition, the result in assay [6], in assay [7] and in assay [2] was inactive. Besides, the activation in assay [1] is -14.6% and 7.28%. On to `O=P(OCCCl)(OCCCl)OCCCl`, for which the outcome in assay [3] was inactive. Besides, the Potency result in assay [4] was “inactive”. For the compound `Nc1ccc(-c2ccc(N)c(Cl)c2)cc1Cl`, the Potency result in assay [5] is “inactive”.

With `CCOC(=O)C1OC1(C)c1ccccc1` (stereo not drawn), in assay [3], the outcome was inactive. Further, the Potency entry in assay [4] is “inactive”. For the compound `Cc1ccc(N)c(N)c1`, the Potency result in assay [5] was “inactive”.

`Clc1ccccc1`: in assay [3], the result was inactive. As to `BrCCc1ccccc1`, the outcome in assay [3] was inactive.

In the case of `Cc1coc2c1CCC(C)C2` (stereo not drawn), in assay [3], the outcome was inactive. For the same compound, in assay [4], the Potency entry was “inactive”. Take `O=NN1CCCCC1`: the activation in assay [1] was 6.11%. For the same compound, the result in assay [2] and in assay [3] was inactive. For the same compound, the Potency entry in assay [4] was “inactive”. As to `Nc1cc(Cl)cc(Cl)c1`, in assay [5], the Potency entry was “inactive”. Turning to `Oc1ccc(Cl)c(Cl)c1Cl`, the Potency entry in assay [5] and in assay [4] was “inactive” in each case. In addition, the outcome in assay [3] was inactive. Consider `CC(C)OS(C)(=O)=O`, for which, in assay [4], the Potency result is “inactive”.

For the compound `CCOC(=O)CBr`, in assay [4], the Potency result was “inactive”.

Take `Oc1cc(Cl)cc(Cl)c1`: in assay [3], the result was inactive. In addition, in assay [4], the Potency entry is “inactive”. Regarding `N#CC(O)c1ccccc1` (stereo not drawn), the outcome in assay [3] was inactive. Moreover, in assay [4], the Potency entry is “inactive”. For `Cc1cc(C)cc(OP(=O)(Oc2cc(C)cc(C)c2)Oc2cc(C)cc(C)c2)c1`, the result in assay [3] was inactive.

Take `C=CCOCC1CO1` (stereo not drawn): the outcome in assay [3] was inactive.
